In ChEMBL document CHEMBL4513216, “Probing the Open Global Health Chemical Diversity Library for Multistage-Active Starting Points for Next-Generation Antimalarials” (ACS Infect Dis, 2020) one finds INHIBITION data, which are given here for 104 molecules.

In all, about 68,000 compounds went through this assay and about 2,700 (4%) showed an effect of 50% or more. For the sample, strong results were picked, then their nearest neighbours and some compounds at random.

The test deals with Plasmodium berghei. As to the kind of experiment: Screen against P. berghei liver stage (PbLuc), transformed with Luciferase, at 2uM. Format: functional, HepG2. Conditions: tested at 2 uM.
For the molecule `CC1CN(C(=O)CN(Cc2ccco2)Cc2cccs2)CCO1` (centres undefined), the INHIBITION was found to be 26.78%. As to `COc1ccccc1[C@@H]1CN(CC(=O)N2CCCCC2)C[C@H]1C(=O)O`, the INHIBITION is -36.91%.

Regarding `CCOC(=O)C1CCN(C(=O)CN2CCCC2c2ccccc2C)CC1` (centres undefined), the INHIBITION is given as -16.19%. Take `COc1ccccc1C1CCCN1CC(=O)N1CCC(C(N)=O)CC1` (centres undefined): the INHIBITION is listed as 50.32%.

For the molecule `Cc1nc(C2CCCNC2)cc(N2CCc3nc(N)sc3C2)n1` (centres undefined), the INHIBITION was found to be 17.41%.

With `Cn1cc(CN2CC[C@H](O)[C@@H]2Cc2ccncc2)cn1`, the INHIBITION is 23.94%. Consider `O=c1c2sccc2nc2n1CCN(Cc1ccc(F)c(F)c1)CC2`, for which the INHIBITION turned out to be 15.72%.

Take `O=c1c2sccc2nc2n1CCN(Cc1ccsc1)CC2`: the INHIBITION is reported as 63.66%. For `O=c1c2sccc2nc2n1CCN(Cc1cccs1)CC2`, the INHIBITION is 15.58%. With `Cc1ncsc1C(=O)N(C)Cc1ccc(Br)o1` the figure was -21.99%; with `Cc1ccccc1-c1cncc(C2CCN(C3CCOCC3)CC2)n1`, 8.63%; with `Cc1oc(NC(=O)C(C)N2CCN(C(C)(C)CO)CC2)c(C#N)c1C` (centres undefined), 10.1%. With `Cc1oc(NC(=O)C(C)N2CCN(CCO)CC2)c(C#N)c1C` (centres undefined), the INHIBITION was determined as 51.08%. Regarding `Cc1oc(NC(=O)C(C)N2CCN(C(=O)C3CC3)CC2)c(C#N)c1C` (centres undefined), the INHIBITION turned out to be 30.59%. `Cn1ncc2c1CN(Cc1cccnc1)CC2COCC1CC1` (centres undefined): the INHIBITION is -12.27%. Then `CCCN1CCN(C(=O)c2ccn(COc3ccc(F)cc3)n2)CC1`, with -15.49%; and `CCN(C)S(=O)(=O)N1CCC(C(O)c2ccc(Cl)cc2)CC1` (centres undefined), with -11.41%; and `Cc1ccc(C(=O)N2CCCCC2c2[nH]ncc2S(C)(=O)=O)cn1` (centres undefined), with 19.75%.

Turning to `CN(Cc1ccco1)C(=O)NCc1nnc2n1CCC2`, the INHIBITION is -18.86%. As to `Cc1nc(CNC(=O)NCCC2=CCCC2)oc1C`, the INHIBITION was 67.51%. `Cc1nc2ccccc2n1CCNCc1cccc(O)c1`: the INHIBITION was found to be 54.47%. With `CCn1cc(NC(=O)c2cccc(OCC(F)(F)F)n2)cn1`, the INHIBITION is listed as -44.13%.

As for `Cn1c(CC2CCS(=O)(=O)C2)nnc1SCCOc1cccc(Cl)c1` (centres undefined), the INHIBITION is 42.62%. Consider `COCCN1C[C@H]2CN(C(=O)NC(C)C)CCN2C1=O`, for which the INHIBITION is recorded as 58.6%. For the molecule `O=C1CC(NS(=O)(=O)c2ccc3ccccc3c2)CN1` (centres undefined), the INHIBITION is given as 2.11%. With `COCCN1C[C@H]2CN(C(=O)NCc3ccccc3)CCN2C1=O`, the INHIBITION is given as 14.21%. With `O=C(c1ccc2c(c1)CCC2)N1CCCCC1C1OCCO1` (centres undefined) the figure was -44.52%. Take `CN(C)Cc1nn(C)c2c1CCN(C(=O)CC1CC1)C2`: the INHIBITION was -1.31%. Turning to `Cc1cc(C(=O)N2CCc3c(ncnc3N3CCOCC3)C2)[nH]n1`, the INHIBITION is -0.79%.

Take `CN(Cc1ccoc1)C(=O)C1CC(=O)N(Cc2ccncc2)C1` (centres undefined): the INHIBITION was 10.91%. With `c1cc(-c2nn3c(CN4CCOCC4)nnc3s2)ccn1`, the INHIBITION was 2.88%.

Consider `CC(C)CC(C)N(C)C(=O)CCn1cccn1` (centres undefined), for which the INHIBITION turned out to be 62.51%.

As for `CC(C1CC1)N(CC(=O)NC(=O)NC1CC1)C1CC1` (centres undefined), the INHIBITION was 31.39%.

For the molecule `COCCC(=O)N1CCCC1c1nc(O)cc(C(C)C)n1` (centres undefined), the INHIBITION is listed as -1.69%. Consider `c1ccc(CCN2CCN(c3ccc4nncn4n3)CC2)cc1`, for which the INHIBITION is reported as -2.47%.

Regarding `CCC(CO)(CO)NC(=O)C1CCC(=O)N(CCc2ccccc2)C1` (centres undefined), the INHIBITION is -19.02%.

Take `Cn1ncc2c(NC3CN4CCC3CC4)nc(-c3ccncc3)nc21` (centres undefined): the INHIBITION is 10.1%. Turning to `Cc1cc(C)n(C2CCCN(C(=O)c3ccc(N(C)C)nc3)C2)n1` (centres undefined), the INHIBITION was -35.65%. Take `Cc1ccc(NC(=O)N(C)C)c(C(=O)OCC(=O)NC(C)C(C)C)c1` (centres undefined): the INHIBITION amounted to 20.34%.

Consider `CN1CCc2nc(C3CCCN(S(=O)(=O)N4CCCC4)C3)ncc2C1` (centres undefined), for which the INHIBITION turned out to be -1.51%. With `Cc1nn(C)c(Cl)c1C1CCCN1Cc1nc(C2CC2)no1` (centres undefined) the figure was 51.94%; with `Cc1cc(CN(C)c2nc(-c3ccco3)nc3c2CCN(C)CC3)on1`, 67.05%. With `CCn1cncc1Cn1cccc(C(F)(F)F)c1=O`, the INHIBITION was 10.1%. In the case of `COCCN(C)C(=O)c1ccc2onc(-c3coc(C)n3)c2c1`, the INHIBITION is on record as 32.04%. `CCc1nc(-c2ccc(NC(=O)N3CCC4(CC3)OCCO4)cc2)no1`: the INHIBITION worked out at -16.82%.

As to `COCC1CN(c2ccc(C#N)c(Cl)c2)CCO1` (centres undefined), the INHIBITION is listed as 2.69%. For `Fc1ccc(CN2CCc3ncnc(C4CC4)c3CC2)cc1`, the INHIBITION is listed as -12.06%. Turning to `CCn1cnnc1Cn1cccc(C(F)(F)F)c1=O`, the INHIBITION is given as 62.01%. With `COCCSCC(=O)NCc1ccc(N(C)C)cc1`, the INHIBITION is given as 47.04%. In the case of `CCN1CC(CN(C)c2cc(C)nc(N)n2)Oc2ccccc21` (centres undefined), the INHIBITION amounted to -10.39%. With `COc1ccc(Br)cc1NCC(=O)NC(C)(C#N)C1CC1` (centres undefined), the INHIBITION amounted to -0.46%. `Cc1ncsc1CCN(C)C(=O)CN1CCOC1=O`: the INHIBITION is listed as 29.13%. With `OCC1(O)CCN(c2ccnc3c(C(F)(F)F)cccc23)CC1` the figure was -100.41%.

`COc1ccccc1CCc1nc(CC2CCN(C)CC2)no1`: the INHIBITION is listed as 34.46%. For the molecule `CC(C)c1ncncc1C(=O)N1CCN(Cc2cccnc2)CC1`, the INHIBITION is recorded as 33.61%.

For the molecule `COC1COC2(CCN(Cc3ccco3)CC2)C1` (centres undefined), the INHIBITION is listed as 24.91%. `Cc1nc(C(C)C)sc1C(=O)NS(=O)(=O)c1ccc(C#N)cc1`: the INHIBITION was 36.12%. Consider `COc1ccc2cc(C(=O)N3CCCCC3Cn3cccn3)[nH]c2c1` (centres undefined), for which the INHIBITION was found to be -28.85%. With `Cc1cn(CC(=O)Nc2cc(C(C)(C)C)nn2C)cn1`, the INHIBITION worked out at 53.66%. With `Cc1ccc(C(=O)NC2CCCN(S(C)(=O)=O)C2)c(=O)[nH]1` (centres undefined) the figure was -34.79%; with `CN1CC(=O)N(c2cnn(C)c2)CC12CCN(Cc1nccn1C)C2` (centres undefined), 8.65%; with `CCNc1ncc(C(=O)NCc2cccc(OC(F)(F)F)c2)cn1`, -15.83%. Take `CN1CCc2nc(C3CCCN(S(=O)(=O)c4ccccc4)C3)ncc2C1` (centres undefined): the INHIBITION stood at 64.55%.

On to `O=C(CCN1CCOC1=O)Nc1cnn(-c2ccccc2Cl)c1`, for which the INHIBITION is 51.46%. Regarding `CCN1CCOC(CNCc2ccc(OCc3ccccn3)cc2)C1` (centres undefined), the INHIBITION was found to be 50.75%. As to `O=C(NCc1nnc2ccccn12)N1CCOC(c2ccsc2)C1` (centres undefined), the INHIBITION came out at 63.39%. On to `Cc1cnc(-c2nc(C3CCN(Cc4ccccc4O)CC3)no2)cn1`, for which the INHIBITION worked out at -10.49%. Then `CCN1CCCC(NC(=O)c2ccc(C)[nH]c2=O)C1` (centres undefined), with -53.67%; and `COC(=O)N1CC2(CCNCC2)c2cc(Cl)ccc21`, with 22.71%.

For `Cn1cc(N2CCN(c3ccc(C#N)c(Cl)c3)CC2=O)cn1`, the INHIBITION is given as 52.3%. On to `COCCCNC(=O)NCc1nc(C)c(C)o1`, for which the INHIBITION is -62.18%. As to `O=C(CCC(=O)N1CCC(c2noc3cc(F)ccc23)CC1)NC1CC1`, the INHIBITION was determined as 11.87%. With `CCn1nc(C)c(CCNC(=O)C2CCCN(C(=O)N(C)C)C2)c1C` (centres undefined) the figure was -17.7%. Regarding `CNC(=O)[C@@H]1C[C@H](N)CN1S(=O)(=O)c1cc(Cl)c(Cl)s1`, the INHIBITION came to 18.19%. On to `O=C(CN1CCNC1=O)NCc1ccc2sccc2c1`, for which the INHIBITION stood at -18.57%. In the case of `CCc1nnc2n1CCN(CC(=O)Nc1cc(C(C)(C)C)nn1C)C2`, the INHIBITION is 54.85%. Consider `O=C(Nc1cnccn1)[C@@H]1COC[C@H]2CN(C3CCCC3)C[C@H]21`, for which the INHIBITION was -31.17%. For the molecule `c1csc(CNCC2COCc3c(-c4ccoc4)nnn3C2)n1` (centres undefined), the INHIBITION amounted to -45.9%. With `CCCN(Cc1nccn1C)C(=O)C(CC)Nc1cccc(OC)c1` (centres undefined), the INHIBITION is on record as 16.82%. In the case of `Cc1cnccc1N1CCN(C(=O)C2CC3(CCNCC3)CN2)CC1` (centres undefined), the INHIBITION is -28.32%. For the molecule `N#CCSCCCN1CCC(C(=O)N2CCCCCC2)CC1`, the INHIBITION is reported as -28.22%. For the molecule `Cc1cc(C(=O)N2CCCC(c3noc(C)n3)C2)[nH]n1` (centres undefined), the INHIBITION is listed as 45.75%. As to `CN(CC1CCCO1)C1CCN(CCc2ccccn2)CC1` (centres undefined), the INHIBITION was found to be 14.82%.

For the molecule `CCOCC(=O)N1Cc2nccn2CC(CN(C)C)C1` (centres undefined), the INHIBITION is on record as -8.84%.

Take `CCC(C)(CC(=O)OC)NC(=O)c1ccc(C(C)=O)cc1` (centres undefined): the INHIBITION is given as 27.85%.

On to `CC(C)Cn1cc(C(=O)NC2CCS(=O)(=O)C2)c2ccccc2c1=O` (centres undefined), for which the INHIBITION was -70.1%.

Regarding `Cc1cc(CNCC2(O)CCOCC2)ccc1Br`, the INHIBITION is given as -6.29%. With `O=c1ccc2c([nH]1)CCN(S(=O)(=O)c1ccc3c(c1)OCCO3)C2` the figure was 14.45%; with `Cn1cc(C2CCCN2Cc2csc(C(C)(C)C)n2)cn1` (centres undefined), -10.66%; with `COc1c(C2CCCN2Cc2nc(C3CC3)no2)c(C)nn1C` (centres undefined), -13.46%.

For the molecule `CCc1ccccc1C(=O)NS(=O)(=O)CCCC#N`, the INHIBITION is -32.8%.

Regarding `CCN(CC)c1ncc2c(c1C(=O)O)CCN(C1CCOC1)C2` (centres undefined), the INHIBITION is 24.51%. Take `Cc1cc(CN(C)C(=O)NCc2ccco2)no1`: the INHIBITION is reported as 66.88%. Take `CC(C)CN1CCN(C(=O)Nc2cc(C(F)(F)F)c[nH]c2=O)CC1`: the INHIBITION is recorded as 54.85%. With `Cc1nc2cc(O)nn2c(C)c1CCC(=O)NCc1cc(Br)cs1` the figure was 15.28%; with `COCc1cn(CC2CCN(Cc3nc(C)c[nH]3)CC2)nn1`, -37.15%; with `O=C(C1CC1)N1CCC2(CC1)OCCO2`, 56.99%.

For `N#Cc1cccc(NC(=O)N(CC(F)F)C2CC2)c1`, the INHIBITION is -73.45%.

In the case of `CC(=O)NCCNC(=O)C1(Oc2cccnc2C)CCNCC1`, the INHIBITION stood at 53.19%. Take `O=C(c1cc(C2CC2)[nH]n1)N1CCN(Cc2ccsc2)CC1`: the INHIBITION is recorded as 44.43%. Then `CS(=O)(=O)c1cnc(N2CCCC2)nc1C1CCN(C(=O)C2CC2)CC1`, with -44.33%; and `COCCSCC(=O)NCc1ccc(N(C)C)nc1`, with 1.8%. Then `Cc1cc(C[C@@H]2COC[C@H]2NCc2ccc(Cl)c(Cl)c2)on1`, with -44.61%; and `CCNc1cc2c(nn1)CCN(C(=O)c1cccc3c1OCO3)C2`, with 1.63%.
